Over roughly 33,000 sequences, “E-score (-0.5 to 0.5)” has its median near -0.0059; the highest 2% begin near 0.26. The full list was thinned out, with the highest values kept by preference.
These sequences were tested against T1, Cin5 (UniProt P40917) (assay: PBM E-score (8-mer binding enrichment) (E-score (-0.5 to 0.5)); higher = stronger / more preferred TF binding). Conditions: protein concentration: 100 nM; construct: GST-full length.
T1 sequence: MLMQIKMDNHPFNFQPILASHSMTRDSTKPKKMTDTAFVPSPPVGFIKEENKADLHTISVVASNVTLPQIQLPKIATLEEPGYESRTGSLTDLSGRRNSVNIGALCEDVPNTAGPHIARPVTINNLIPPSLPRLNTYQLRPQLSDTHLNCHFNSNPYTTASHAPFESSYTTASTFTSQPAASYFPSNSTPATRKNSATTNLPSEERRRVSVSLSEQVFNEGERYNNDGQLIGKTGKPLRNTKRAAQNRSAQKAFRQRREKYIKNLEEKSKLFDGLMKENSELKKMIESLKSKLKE
Experimental: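 Universal 'all 10-mer' protein binding microarrays (Agilent AMADID 015681) probed with GST-tagged S. cerevisiae TFs (full-length or DBD) made by in vitro transcription/translation (PURExpress), about 100-200 nM. Bound TF was detected with fluorescent anti-GST. Each ungapped 8-mer (which stands for itself and its reverse complement) is scored by the PBM enrichment score (E-score), a modified Wilcoxon-Mann-Whitney statistic from -0.5 to +0.5, computed with the Universal PBM Analysis Suite. Scale: above 0.35 generally sequence-specific binding.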

| Sequence | PBM E-score |
| --- | --- |
| GTACCATA | -0.04 |
| GTAGATAC | 0.0747 |
| CTGATAAC | -0.054 |
| GAACGTCA | -0.161 |
| CAGGCAAA | -0.00195 |
| CGTAAGCC | 0.39 |
| CCGGGGCG | -0.146 |
| ATTGATTG | 0.186 |
| CTAATACC | 0.104 |
| GCTATGTA | -0.0403 |
| CCGGTTGC | 0.00629 |
| CAAGCGCC | -0.291 |
| CATAATGG | 0.0936 |
| CACCCCCC | -0.498 |
| GGAAACTA | -0.105 |
| ACGCTTAG | 0.0472 |
| CTCCACAC | -0.0294 |
| CTCTTACA | 0.0444 |
| CACATAAG | 0.109 |
| CACGTAAA | -0.0217 |
| AAATATTT | 0.141 |
| CCATTGAG | 0.00119 |
| TCGTCGAA | -0.161 |
| TAACCAAA | 0.175 |
| GCTCCGCA | -0.16 |

| Sequence | PBM E-score |
| --- | --- |
| TCGTGGAA | 0.263 |
| AAGAAGTG | 0.015 |
| ACATAGAG | -0.0918 |
| AGGTGAAT | 0.099 |
| CCTTTGTC | -0.0179 |
| ACAACCTA | 0.0123 |
| AACTGTCT | 0.0125 |
| GATCCCAA | -0.0221 |
| CAATAATG | 0.0624 |
| AATGGCAG | 0.0479 |
| AAGAGAAG | -0.0313 |
| AGCTTACA | 0.351 |
| AAGCTTAT | 0.231 |
| GGACCTGA | -0.107 |
| TATCCCGA | 0.125 |
| ACATGTAG | 0.278 |
| GTTTTATA | 0.148 |
| GCAATTTA | 0.137 |
| ATTACAAA | 0.306 |
| CTGATTTA | 0.0451 |
| ATTTAGTC | 0.0988 |
| AGTTCGGC | -0.0604 |
| AATAACCT | 0.061 |
| GATATTCC | 0.0678 |
| AATTTAGG | 0.168 |

| Sequence | PBM E-score |
| --- | --- |
| CGGTGGTC | -0.098 |
| ACACGTAG | -0.151 |
| ACATAATA | 0.364 |
| ATCTTACG | 0.164 |
| GAAACGCC | 0.114 |
| CTGATTAC | 0.378 |
| ATGTTGTA | 0.263 |
| CATTATTA | 0.223 |
| CAATAATC | 0.233 |
| CTAATCAG | 0.14 |
| GTATATAA | 0.222 |
| ATTATGTC | 0.27 |
| CTACTTCA | -0.0153 |
| ATTTATAC | 0.253 |
| CGGGCCCC | -0.12 |
| ACCTTACA | -0.0412 |
| CCGCATAA | 0.283 |
| ACTAACAT | 0.192 |
| CGGAATCA | 0.27 |
| CAGACTGG | -0.108 |
| TAGATCAA | 0.0289 |
| GTATTACA | 0.34 |
| GGGCAGGA | -0.00266 |
| ACTATAAA | 0.146 |
| AATAGTAA | 0.27 |

| Sequence | PBM E-score |
| --- | --- |
| ACCAAACG | -0.038 |
| GTAACGGA | 0.252 |
| GCAATACC | 0.0147 |
| ATATAAAC | 0.255 |
| GCCCAGTA | -0.0745 |
| ACAAGCAA | 0.122 |
| TATACAAA | 0.169 |
| GTTATCTA | 0.131 |
| ATACAAAA | 0.28 |
| CTTGTTAC | -0.0236 |
| AATATTCC | 0.289 |
| CCTAATAA | 0.0783 |
| AGACTGCT | -0.00887 |
| AAACCGCG | 0.265 |
| CCCACTAC | 0.0221 |
| ATCCGTTC | 0.0322 |
| ATGATATA | 0.166 |
| TCAATGAA | 0.159 |
| TAATTACA | 0.259 |
| CCTAACCC | -0.302 |
| ATTGTCTC | -0.017 |
| CTCCAGGA | -0.221 |
| CTAAATTA | 0.258 |
| AATGTTGA | -0.014 |
| CACGCGAA | -0.0826 |

| Sequence | PBM E-score |
| --- | --- |
| CATGCTTC | 0.0417 |
| GTTGATGA | 0.154 |
| AAGTCTAA | -0.0864 |
| GGTGATTA | 0.213 |
| GGTCCTAA | -0.143 |
| AAAAGGAC | 0.0428 |
| ATGATGTA | 0.305 |
| CTTTGGTA | -0.205 |
| GCTTAATA | 0.207 |
| CGCATGAA | 0.116 |
| AAATGGTA | 0.268 |
| CTGTATTA | 0.133 |
| CCTAATTA | 0.0517 |
| CTACCCTA | -0.101 |
| CGGGTGTC | -0.00474 |
| CCAGCGCA | -0.132 |
| GTTTGGTA | 0.296 |
| GGTAAGGA | -0.153 |
| GCGATCTA | 0.068 |
| ACCAAGCC | -0.172 |
| CTCGAGAA | -0.0673 |
| ACAACTTC | 0.296 |
| CGATGACA | 0.0915 |
| ATTGGCGG | -0.0494 |
| GTAGAATA | 0.194 |

| Sequence | PBM E-score |
| --- | --- |
| GTAATCAC | 0.321 |
| AATCAAAC | 0.326 |
| CAATACCA | 0.0989 |
| CCAGTCCG | -0.296 |
| GATATTAC | 0.315 |
| ATTAATCG | 0.228 |
| CTTACCTA | 0.32 |
| ATTCTTAG | -0.0605 |
| CTAATCAC | 0.248 |
| AGCAGCCC | -0.142 |
| GTAAGCTA | 0.36 |
| GCTCTATA | -0.0373 |
| AGACACCA | -0.0438 |
| CATACGTA | 0.242 |
| AGAAGCTG | -0.049 |
| ACTCTGGG | -0.0166 |
| GGCAAAAA | 0.202 |
| CGCGATTA | 0.263 |
| CCCCGGGC | -0.282 |
| CCTGGGAG | -0.176 |
| TATCTCAA | 0.261 |
| AAATTCAT | 0.0992 |
| ACCGTACA | -0.108 |
| ATTACCAC | 0.151 |
| CCTATCCG | -0.0857 |

| Sequence | PBM E-score |
| --- | --- |
| TGATTACA | 0.301 |
| ATTATCAA | 0.274 |
| GAACTAGA | -0.00859 |
| ATAATAAA | 0.24 |
| CCTTCGTC | -0.106 |
| CTGCCCAC | -0.151 |
| ATCGTAAG | 0.159 |
| CTTACCAA | 0.286 |
| CCGAATGA | -0.0132 |
| AGTAATCG | 0.262 |
| CTATACAA | 0.00862 |
| AATGCAAA | 0.275 |
| CAAACTAC | 0.0495 |
| ACTTAGAC | 0.0559 |
| AGGATTAT | -0.0477 |
| GGAAGTCA | 0.0165 |
| GTTGCGTA | 0.068 |
| AACTTGCG | -0.0652 |
| GAAGCTTA | 0.171 |
| AAATTAAA | 0.214 |
| AATATTAC | 0.294 |
| ATAGGGCA | -0.0914 |
| CAATCCCA | -0.0745 |
| AATTATGG | 0.156 |
| GATAATCA | 0.159 |

Source: the supplement of paper PMC3334620
